Assay results taken from PubChem BioAssay AID720518 (National Center for Advancing Translational Sciences (NCATS), 2013).
Records with an inconclusive call do not appear. A number with no mark means an inactive call. Calls of active or inactive are those of the source. Calls follow the shape of the full dose curve.

Assay: qHTS for Inhibitors of Cell Surface uPA Generation: Wild-type Protective Antigen (WT-PrAg) Counterscreen for Cherry-picked Compounds; as to activity (protection): 0% is about no effect
Conditions: cells, WT protective antigen toxicity counterscreen; series mostly up to 115 µM; activity (protection): at the top concentration
Potency is read from the fitted curve at half-maximal effect.

| SMILES | activity (protection) [%] | Potency |
| --- | --- | --- |
| COc1ccc(-c2cc(-c3ccccc3)nc3ncnn23)cc1 | -1.59 |  |
| CCOC(=O)Cn1c(=O)cc(C)c2cccc(C)c21 | 5.3 |  |
| COC(=O)c1c(NC(=O)c2c(OC)cccc2OC)sc2c1C(C(=O)OC)CC2 (stereo not drawn) |  | 46.5 µM (active) |
| CC(C)CNC(=O)COC(=O)CCC(=O)c1cccs1 | -0.0024 |  |
| COc1cccc(CN(C)C(=O)c2cc(S(=O)(=O)N3CCCC3)ccc2C)c1OC | -0.352 |  |
| O=c1[nH]c(=O)n(CCc2ccccc2)c(O)c1C=NC1CC1 | -0.566 |  |
| CCN(c1ccc(OC)cc1)S(=O)(=O)c1ccc2c(c1)NC(=O)CS2 | -1.04 |  |
| CC1(CC(=O)N/N=C/c2cc(Br)c(O)cc2O)OCCO1 | -2.29 |  |
| COc1cccc(C(=O)NCC(c2ccco2)N2CCc3ccccc3C2)c1 (stereo not drawn) | 0.587 |  |
| Cc1cccc(N2CCN(Cc3ccc(Br)o3)CC2)c1C | 2.05 |  |
| Cc1ccnc(N2CCN(C(=O)CSc3nc4ccccc4nc3N3CCC(C)CC3)CC2)c1 | -2.13 |  |
| O=C(Nc1cccc(-c2nn[nH]n2)c1)c1ccc(Cl)s1 | -1.91 |  |
| COc1ccccc1NC(=O)N1C[C@@H]2C[C@@H](C1)c1cccc(=O)n1C2 | 0.274 |  |
| CCC(C)NC(=O)c1ccc2nc(-c3ccc(OC)c(OC)c3)c(-c3ccc(OC)c(OC)c3)nc2c1 (stereo not drawn) | -2.18 |  |
| COc1cccc(NC(=O)CSc2nc3ncc(Br)cc3[nH]2)c1 | 0.5 |  |
| C=CC1=C(C(=O)O)N2C(=O)[C@@H](NC(=O)/C(=N\O)c3csc(N)n3)[C@H]2SC1 (stereo in doubt) | 0.487 |  |
| COc1ccc(N2CCN(C3CCN(S(=O)(=O)c4ccc(F)cc4)CC3)CC2)cc1 | -0.637 |  |
| COc1ccc(N(C(C)C(=O)NN=C2CCCC2)S(C)(=O)=O)cc1 (stereo not drawn) | 0.768 |  |
| O=C1CCCC/C1=C\Nc1ccc(S(=O)(=O)Nc2cnc3ccccc3n2)cc1 | -0.866 |  |
| O=c1[nH]c2ccccc2cc1CN(CC1CCCO1)S(=O)(=O)c1ccccc1 (stereo not drawn) | -0.109 |  |
| S=C(Nc1ccccc1Cl)N1CCCC(c2ccccc2)=N1 |  | 16.5 µM (active) |
| Cc1ccc([C@H]2C(C(=O)O)=CC[C@@H](c3cccc(C)c3)N2S(=O)(=O)c2ccc(C)cc2)cc1 | -1.7 |  |
| Cc1ccc(N=C2SCCCN2C(=O)c2cccc(N3C(=O)CCC3=O)c2)cc1Cl | -1.92 |  |
